Most compounds without a hit are left out; they make up all but 2.2% or so of the library.
PHOSPHO1 block – inhibitors of human PHOSPHO1 phosphatase; recombinant PHOSPHO1, absorbance phosphatase assay; Q8TCT1; inhibition, % at 13.3 µM; 290,000 tested, 1.1% active; in the data active means inhibition above about 60%
GASC-1 inh – inhibitors of human GASC-1 (JMJD2C) demethylase; GST-JMJD2C(1-420) H3K9me3 demethylation, DELFIA europium; inhibition, % at 2.35 µM; 330,000 tested, 0.069% active; AID 2099;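 active means more than half of a compound's replicate wells show inhibition beyond 50%, single wells judged on their own value; inconclusive means some, but no more than half, of replicates pass 50% inhibition; inactive means no replicate passes 50% inhibition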;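 further: signal counts dimethyl H3K9 product captured on neutravidin plate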
PvdQ inh – P. aeruginosa PvdQ acylase inhibition; purified PvdQ acylase, fluorescence plate reader; inhibition, % at 10 µM; 340,000 tested, 0.063% active; in the data active means inhibition above about 30%, passing the limit was not always enough; inconclusive means no clear call, values can overlap the other calls
pCIP destab – p/CIP protein destabilization. Q05BA5. 290,000 tested, 0.01% active. F442A p/CIP-EGFP cells, EGFP fluorescence, 16 h. decrease of EGFP signal, % at 10 µM;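 active means EGFP signal decrease of at least 30% at 10 µM or well 3 SD below plate mean, unless failing retest; inactive means the rest, including hits failing retest or dose response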
Mot1-301 SUMO – blocks SUMOylation pathway, rescuing yeast Mot1-301 growth | AID 2716 | growth rescue, % at 18.8 µM | 320,000 tested, 1% active | S. cerevisiae Mot1-301 growth rescue, ATP luminescence, 38.5C; percent above DMSO median, 100 means doubled;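 active means every valid replicate shows activation above 250% relative to neutral control wells; inactive means the rest, any valid replicate at or below 250%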
HDAC3 inh – human HDAC3 inhibition; inhibition, % at 8.3 µM; 320,000 tested, 0.15% active; recombinant HDAC3, fluorogenic peptide/trypsin coupled, fluorescence; O15379; AID 2718; in the data active means inhibition above about 26%, passing the limit was not always enough; inconclusive means no clear call, values can overlap the other calls
Target sequence (O15379 whole entry, looked up): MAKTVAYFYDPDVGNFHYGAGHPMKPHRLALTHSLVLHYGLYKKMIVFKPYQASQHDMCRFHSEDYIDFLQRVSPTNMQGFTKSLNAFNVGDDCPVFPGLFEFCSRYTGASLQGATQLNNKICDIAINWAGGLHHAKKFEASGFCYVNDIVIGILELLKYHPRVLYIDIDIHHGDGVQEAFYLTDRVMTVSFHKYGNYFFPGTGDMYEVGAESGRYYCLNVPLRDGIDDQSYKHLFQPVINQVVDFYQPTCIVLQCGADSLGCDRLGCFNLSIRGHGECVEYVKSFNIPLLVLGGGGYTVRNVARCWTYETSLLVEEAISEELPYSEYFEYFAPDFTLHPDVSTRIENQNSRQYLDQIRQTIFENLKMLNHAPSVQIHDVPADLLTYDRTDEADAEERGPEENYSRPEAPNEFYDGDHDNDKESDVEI
Numbers stand for hits; i = inactive; ? = inconclusive; nt = no result shown.

SMILES	PHOSPHO1 block	GASC-1 inh	PvdQ inh	pCIP destab	Mot1-301 SUMO	HDAC3 inh
Cc1nc(CNC(=O)CC2C(=O)NCCN2Cc2ccc(F)cc2)cs1 (centres undefined)	65.8	i	i	i	i	i
Fc1ccc(NCc2cccnc2)cc1	i	i	i	i	i	i
Cc1cc(=O)oc2cc(OCC(=O)Nc3ccccc3C(N)=O)c(Cl)cc12	i	i	i	i	i	i
Oc1c(C(c2ccco2)N2CCN(C(c3ccccc3)c3ccccc3)CC2)sc2ncnn12 (centres undefined)	88.1	i	i	i	i	i
O=C(N1CCN(c2ccccc2)CC1)C12CC3CC(CC(C3)C1)C2	i	i	i	i	i	i
O=C(CSc1ncn[nH]1)N1N=C2/C(=C\c3ccco3)CCCC2C1c1ccco1 (centres undefined)	nt	nt	i	nt	nt	nt
S=c1[nH]ncn1/N=C/c1cccc(Oc2ccccc2)c1	97	i	i	i	i	i
Clc1ccc(-c2nnnn2-c2ccc(Cl)cc2)cc1	i	i	i	i	i	i
CC(=O)Nc1cc(Br)ccc1O	i	i	i	i	i	i
c1ccc2c(c1)OCC(c1nnc3sc(-c4ccc5c(c4)OCO5)nn13)O2 (centres undefined)	84	i	i	i	i	i
CSc1nc2oc3c(c2c2nncn12)CC(C)(C)SC3	78	i	i	i	i	i
CCn1c(-c2ccccc2)c[nH]c1=S	98.0	i	i	i	nt	i
CCOC(=O)CSc1nnc(SCCN2C(=O)c3ccccc3C2=O)s1	73	i	i	i	i	i
Cc1nn(C)c(Oc2ccc(Cl)cc2)c1C(=O)Nc1ccc(F)cc1F	i	i	i	i	312.2	i
C=CCn1c(N)c(-c2nc3ccccc3n2C)sc1=S	i	50	i	i	i	i
Nc1nnc(SCC(=O)c2ccc3ccccc3c2)s1	75	i	i	i	i	i
O=C(COC(=O)Cc1cccs1)NCc1ccc(F)cc1	i	i	i	i	i	i
O=C(c1ccc(CS(=O)(=O)Cc2ccccc2)cc1)N1CCCCC1	i	i	i	i	i	i
Cc1nc2ccc(NC(=O)COc3ccccc3C)cc2s1	i	65	i	i	i	i
CCOC(Cn1ccc(=O)[nH]c1=O)OCC	i	i	i	i	i	i
Cc1ccc(C(=O)Oc2oc(-c3ccco3)nc2C=Nc2ccc(Cl)cc2)cc1	i	i	i	i	i	?
CN1CCN(c2cc(C(F)(F)F)nc3ccc(F)cc23)CC1	i	i	i	i	i	i
Fc1ccc(-c2nn3c(C4COc5ccccc5O4)nnc3s2)cc1 (centres undefined)	79	i	i	i	i	i
COc1ccc(/C=C2/C(=O)N(CC3CCCO3)C(=S)N2C)c(OC)c1 (centres undefined)	i	i	i	i	i	i
O=C(/C=C/c1ccccc1)NCC1(c2ccccc2)CCOCC1	i	i	i	i	i	i
CCOC(=O)CC(=O)CSc1ccc2nnc(-c3ccc(C)cc3)n2n1	68	i	i	i	nt	nt
COc1ccc(-n2cc(CNCCc3cscn3)c(-c3ccccc3Cl)n2)cc1	i	51.5	nt	i	i	i
COCC(=O)n1nc(-c2ccc(C)cc2)nc1NCc1ccc(F)cc1	i	nt	i	i	nt	nt
COC(=O)CCC/C=C1/SCC(NC(=O)c2ccccc2)C1=O (centres undefined)	64	i	i	i	i	i
